For 11 compounds, Potency results are on record in PubChem BioAssay (NCATS).

Inconclusive results are not listed. A call without a number means that no potency is given here. Active and inactive are the calls of the source. Calls follow the shape of the full dose curve.
Potency is read from the fitted curve at half-maximal effect.

This test in a line: qHTS assay for small molecule disruptors of the mitochondrial membrane potential - 5 hr assay (AID 651755). Also: nearly all actives have a fitted effect of over 40% in size. Conditions: JC-1-type ratio dye; series mostly up to 92.2 µM. The text has this: National Center for Advancing Translational Sciences [NCATS]
NIH Chemical Genomics Center [NCGC]
National Institutes of Environmental Health Sciences [NIEHS]
National Toxicology Program [NTP]
Mitochondrial membrane potential (MMP), one of the parameters for mitochondrial function, is generated by mitochondrial electron transport chain that creates an electrochemical gradient by a series of redox reactions. This gradient drives the synthesis of ATP, a crucial molecule for various cellular processes. Measuring MMP in living cells is commonly used to assess the effect of chemicals on mitochondrial function. […] The dye accumulates in the mitochondria of healthy cells as aggregates, with red fluorescence. The mitochondrial potential collapses and the dye can no longer accumulate in the mitochondria and remains in the cytoplasm in monomers, with green fluorescence.
2,000 HepG2 cells in 5 uL/well were dispensed into black, clear-bottom 1536-well plates using a Multidrop Combi (Thermo Scientific) dispenser. The assay plates were incubated overnight at 37C to allow cells to attach to the wells, followed by the transfer of 23 nL compound or DMSO vehicle by a pin tool (Kalypsys). The plates were incubated for 5 hr at 37C and 5% CO2, followed by the addition of 5 uL of 2X Mito-MPS dye (BD Biosciences) into each well using Flying Reagent Dispenser (Aurora Discovery) and then following 30 min incubation at 37C. Fluorescence intensity (490nm excitation and 535nm emission for monomers; and 540nm excitation and 590nm emissions for aggregates) was measured using an Envision plate reader.
`Nc1nc2ccc([N+](=O)[O-])cc2s1`: the Potency is 16.8 µM (active).

`CN(C)c1ccc(N=NS(=O)(=O)O)cc1`: the Potency is 8.41 µM (active).

As for `CN(C)c1ccc(C(=C2C=CC(=[N+](C)C)C=C2)c2ccccc2)cc1`, the Potency is 0.841 µM (active).

In the case of `CC(C)NCC(O)COc1cccc2ccccc12` (stereo unspecified), the Potency entry was “inactive”.

As for `C#C[C@]1(O)CC[C@H]2[C@@H]3CCc4cc(O)ccc4[C@H]3CC[C@@]21C`, the Potency result was “inactive”.

As for `CCCCCCCCCCCCCCCCCC(=O)O`, the Potency result was “inactive”.

For `O=C(O)c1cc(O)c(O)c(O)c1`, the Potency result was “inactive”.

As to `CN(C)CCC(c1ccc(Cl)cc1)c1ccccn1` (stereo unspecified), the Potency result was “inactive”.

`CN1CCC[C@H]1c1cccnc1`: the Potency result was “inactive”.

Consider `COc1cc(/C=C/C(=O)CC(=O)/C=C/c2ccc(O)c(OC)c2)ccc1O`, for which the Potency was 5.96 µM (active).

With `COc1cc(CNC(=O)CCCC/C=C/C(C)C)ccc1O`, the Potency result was “inactive”.
